# tim23-1 inh: inhibits growth of tim23-1 mutant yeast | S. cerevisiae tim23-1 growth, BacTiter-Glo luminescence, 24 h | inhibition, % at 20 µM | 330,000 tested, 1.3% active | AID 463212;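 active means growth inhibition of the mutant yeast at or above 50%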;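 further: temperature-sensitive mutant grown at 25 °C; plate controls were DMSO-treated mutant yeast for no effect and medium wells lacking yeast for full effect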
# tim10-1 inh: tim10-1 yeast growth inhibition | inhibition, % at 20 µM | S. cerevisiae tim10-1 ts strain growth, BacTiter-Glo, 24 h | 330,000 tested, 2.2% active;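 active means inhibition of at least 40%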;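 further: mutant grown at 25 °C; 0% = DMSO wells with yeast and 100% = wells holding no yeast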
# TIM10 inh: growth inhibitors of TIM10 yeast strain; S. cerevisiae TIM10 strain growth, BacTiter-Glo luminescence, 24 h; inhibition, % at 10 µM; 330,000 tested, 1.4% active;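 active means inhibition of 40% or more at the single tested concentration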;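 further: wild-type TIM10 isogenic control strain grown at permissive 25 °C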
# SKKanGAS inh: SKKanGAS growth inhibition; S. pyogenes SKKanGAS, kanamycin growth, BacTiter-Glo, 6 h; inhibition, % at 7.5 µM; 300,000 tested, 1.3% active; AID 1662;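 active means mean replicate score, as percent of positive control median, at least 50; inconclusive means mean below 50 but one replicate at or above 50; inactive means mean and every replicate below 50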;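 further: strain carries kanamycin resistance gene driven by streptokinase promoter and grows in 40 µg/ml kanamycin; loss of luminescence reflects streptokinase promoter inhibition or plain growth inhibition; 0% = median of DMSO wells and 100% = positive control at its reference dose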
# NLRP3 yeast inh: NALP3 inhibition in yeast. 330,000 tested, 0.39% active. inhibition, % at 10 µM. Yeast reconstituted NLRP3/ASC/caspase-1, beta-gal luminescence, 24 h;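 active means inhibition of 50% or more; inactive means inhibition below 50%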;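 further: plate controls were induced DMSO wells for no effect and uninduced yeast grown without galactose for full effect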
# NALP1 yeast inh: inhibitors of NALP1 inflammasome in yeast; 280,000 tested, 0.61% active; S. cerevisiae NALP1/ASC/caspase-1 growth, X-gal OD620, 72 h; inhibition, % at 10 µM; in the data active means inhibition mostly above about 24%, no sharp cut-off; inactive means mostly below about 32%
# * = called active by the depositor; ? = inconclusive; nt = no result given. The list is not random: actives were taken first. Their share in the collection is about 4.9%.
SMILES,tim23-1 inh,tim10-1 inh,TIM10 inh,SKKanGAS inh,NLRP3 yeast inh,NALP1 yeast inh
CC(=O)Nc1ccc(Sc2ncnc3scc(-c4ccccc4)c23)cc1,29,28,35,5,32,41
CCCc1[nH]nc2c1C(c1ccoc1)C(C#N)=C(N)O2 (stereo unspecified),43,25,32,-3,5,58*
CCC(=O)Nc1nc2ccccc2n1Cc1ccc(Cl)cc1,5,8,16,62*,23,12
COc1ccc(CNC(=S)NCc2ccc(OC(C)C)cc2)cc1,1,34,9,-4,16,20
O=C(N/N=C/c1cc([N+](=O)[O-])ccc1O)C1CC1,2,0,21,-2,10,-9
COc1ccc2sc3ccccc3c(=O)c2c1,33,9,26,-1,24,17
Cc1cccc(OCC(=O)NCC(=O)N/N=C/c2cc(Br)cc(Br)c2O)c1,1,21,29,61*,22,24
Cc1cccc(C)c1Nc1c(-c2ccccn2)nc2ccccn12,22,23,17,97*,22,-15
Cc1nc(=S)c2c([nH]1)-c1ccccc1CC21CCCCC1,16,23,20,100*,7,-1
O=C(Nc1ccc(Cl)cc1)c1ccc(S(=O)(=O)N2CCOCC2)cc1,10,3,1,3,20,8
CCCCCCOC(=O)/C=C/c1c(C)[nH]c(=O)[nH]c1=O,3,9,1,86*,8,32
Cc1ccc(S(=O)(=O)/N=C/c2cc(Br)ccc2O)cc1,36,10,13,-6,-5,-2
c1cn2cc(CSC3CCCCC3)nc2s1,18,13,8,5,27,36*
O=C(CCC1COc2ccccc2O1)NC1CCCCC1 (stereo unspecified),18,18,-26,-1,19,41*
O=C(Nn1c(Cc2ccccc2)nc2ccccc2c1=O)c1c(O)c2cccc3c2n(c1=O)CCC3,23,23,24,71*,12,5
CCc1nnc(NC(=O)COc2ccc([N+](=O)[O-])cc2)s1,-18,-21,-23,-8,-3,1
CCN(C(=O)CSc1nnc(-c2ccc(F)cc2)n1C)C1CCS(=O)(=O)C1 (stereo unspecified),9,-13,-1,nt,16,nt
Cc1onc(-c2c(F)cccc2Cl)c1C(=O)NCc1ccc2c(c1)OCO2,1,4,-3,59*,5,5
C/C(N)=C(/C#N)C(=O)CSc1nc2ccccc2c(=O)n1Cc1ccc(F)cc1,37,-5,16,27,9,18
CC1=NN(C(N)=S)C(=O)C1N=Nc1c(Cl)cc([N+](=O)[O-])cc1Cl (stereo unspecified),38,40,11,50*,45,0
Oc1[nH]c(N=C2N=c3ccccc3=N2)c2ccccc12,nt,nt,nt,82*,nt,4
O=C(c1cc2ccccc2o1)N1CCN(C/C=C/c2ccccc2)CC1,18,7,3,-4,40,44*
C/C=C/C=C\C(=O)Nc1cccc(C2=NOC3(C2)C[C@@H](C(N)=O)N(C(=O)c2cc([N+](=O)[O-])cc([N+](=O)[O-])c2C)C3)c1 (stereo partly specified),8,-4,8,8,9,nt
O=C(Nc1ccc(Nc2ccncc2)cc1)c1ccc(Nc2ccnc3ccc([N+](=O)[O-])cc23)cc1[N+](=O)[O-],nt,nt,nt,54*,nt,9
Cc1ccsc1C(=O)Nc1nnc(-c2ccco2)o1,4,1,-2,83*,3,28
SMILES,tim23-1 inh,tim10-1 inh,TIM10 inh,SKKanGAS inh,NLRP3 yeast inh,NALP1 yeast inh
CCOC(=O)c1ccc(NC(=S)N2CCC(O)CC2)cc1,0,6,8,1,16,25
CC(C(=O)NC1C(=O)N2C(C(=O)O)=C(CSc3nnnn3C)CSC12)n1cc(Br)cn1 (stereo unspecified),12,-12,8,97*,3,2
O=S(=O)(c1ccc(F)cc1)n1ccc(-c2cccc(OCc3c(F)cccc3Cl)c2)n1,nt,nt,nt,-7,nt,28*
C=C(C)COc1ccc(-c2ncncc2-c2ccc(Br)cc2)c(O)c1,20,9,21,9,-7,0
O=C(CN1CCN(S(=O)(=O)c2ccc(Br)cc2)CC1)c1ccc(O)c(O)c1,-4,5,-7,-2,30,14
Cc1ccc2c(C)c(C(=O)Nc3ccc(S(=O)(=O)Nc4onc(C)c4C)cc3)oc2c1,16,6,17,65*,-2,12
COc1ccc(OCC(=O)NNC(=S)NC(=O)C2CC2)cc1,-21,9,5,63*,18,-3
COc1ccccc1-n1c(SCC(=O)N2CCOCC2)nc(O)cc1=O,5,7,-2,-1,24,-1
Cc1ccc(OCCN2CCN(CC(O)Cn3c4ccccc4c4ccccc43)CC2)cc1 (stereo unspecified),20,37,38,5,33,76*
Cc1cc(C)n(-c2nc3sc4c(c3c(=O)[nH]2)CCCC4)n1,nt,nt,nt,93*,nt,1
CC1(C)SC2c3ccccc3C(=O)N2[C@@H]1C(=O)O (stereo partly specified),2,3,-4,-2,-6,9
CCCOc1ccc(CNC(=O)Cc2cccs2)cc1,1,1,-13,-4,24,15
Cc1ccc(S(=O)(=O)N2CCC(C(=O)NC3CCCC3)CC2)cc1Cl,6,-17,-1,3,16,16
O=C(O)CSc1nc2sc3c(c2c(=O)n1-c1ccccc1)CCC3,-12,0,-22,0,-20,nt
Cc1ccc(C2(C)NC(=O)N(CC(=O)Nc3nc(-c4ccccn4)cs3)C2=O)cc1 (stereo unspecified),-3,18,2,9,12,nt
Cc1cc(NC(=O)CC2CCCC2)n(-c2nc3ccccc3[nH]2)n1,11,34,28,51*,12,3
O=S(=O)(c1ccc(C(F)(F)F)cc1)N1CCN(CCc2ccccc2)CC1,32,17,17,-8,23,0
CC(C)(C)c1cc2cccnc2n1Cc1cccc(Cl)c1,-31,-34,-27,8,12,46*
O=C(c1ccccc1)N1CCN(CC(O)COc2ccc(Br)cc2)CC1 (stereo unspecified),10,11,2,-1,24,1
COc1ccc(O)c(C(=O)c2cc(SCC(=O)O)c3nc4sc5c(c4c(=O)n3c2)CCCC5)c1,21,12,12,52*,15,nt
CC1(C)CC(=O)C2=C(C1)c1c(ccc3ccccc13)NC2c1cc([N+](=O)[O-])cc([N+](=O)[O-])c1O (stereo unspecified),22,34,27,72*,18,15
COc1cnc(-c2ccccn2)nc1N(C)c1ccccc1,10,-31,23,72*,25,18
O=C(c1ccc(CS(=O)Cc2ccc(Cl)cc2)o1)N1CCN(c2ccccc2F)CC1 (stereo unspecified),23,10,14,-4,10,1

# Compound activity (PubChem BioAssay)
